The record followed here is the OligoGym collection.
Also: reference of the scale not given here.

The target in the first assay is ZDHHC4. Put plainly: pooled miR-30 sensor sort-seq; sequence = guide strand. The conditions noted are these: shRNA.
In turn, ATACAGGACAAACAACAGGTAG yielded a sensor-assay potency score (higher = more potent) of -1.34. Consider TTATACAGGAAAATATCTGTGC, for which the sensor-assay potency score (higher = more potent) came out at 0.584. ATCTCTTGAAGGTTGCTCCGAA returned a sensor-assay potency score (higher = more potent) of -0.154.

As to TTTGCTTTTGTTATAATGCCAG, the sensor-assay potency score (higher = more potent) is -0.404. On the same count and under the same terms, the result for TAAACGGGAACTACAGCTCAAA reads -0.745; that for TACCACTCGTTAGTAGTCTGGT, -0.0383. In the case of TTGGAAACATCACTTCATCAAA, the sensor-assay potency score (higher = more potent) is -1.15. In turn, TACAGGACAAACAACAGGTAGC registered a sensor-assay potency score (higher = more potent) of -0.502. Sequence TACTGAATAAGAAAGACCGTGT yielded a sensor-assay potency score (higher = more potent) of 0.745. On the same count and under the same terms, the result for TAAATCTGACATCACCACCAAG reads -0.923. Still for that read-out and setting: the result for TAGAAAGATCTCTTGAAGGTTG reads 0.193; that for TTGCTTTTGTTATAATGCCAGG, -1.32.

In a further assay the target is ZDHHC6. The assay is described as above. The settings on record: shRNA.
Sequence TTTGTCTCCATATAACCAGTAT yielded a sensor-assay potency score (higher = more potent) of -0.758. As to TTATTCTTGAAACACCTTCTAT, the sensor-assay potency score (higher = more potent) is -0.81.

Sequence TTGGTAACCACAACAGTTGTTG yielded a sensor-assay potency score (higher = more potent) of -0.394. The same measure, in the same setting: the result for ATTTTGTCTCCATATAACCAGT reads -1.42; that for TATTCTTGAAACACCTTCTATA, -0.715. Sequence TTTTCTAGGGAACCAACCCCTT displayed a sensor-assay potency score (higher = more potent) of -1.12. The same measure, in the same setting: the result for AACTGTTCTATTGTTAAGCTGT reads -0.493; that for TTCTTGTAGATTTTCAAACTTG, -0.053; that for TTCTGCAGTGATGTGAACGTGG, 0.312.
